Records with an inconclusive call do not appear. Activity calls are given as the source filed them. The call rests on the fitted dose curve; in most records, active means well fitted inhibition curve with a large enough effect in the repeat runs; inconclusive means weak or mixed curves; inactive means no such curve, though single readings can be large or run the other way.
target: Cytochrome P450 2C9 (Homo sapiens) (UniProt P11712); experiment: Cytochrome P450 family 2 subfamily C member 9 (CYP2C9) small molecule antagonists: luciferase biochemical (cell-free) qHTS assay (AID 1645842); conditions: P450-Glo CYP2C9 enzyme assay, luciferin luminescence; series mostly up to 57.4 µM; activity change, negative = inhibition: at the top concentration; further: nearly all actives have a fitted effect of over 55% in size
Sequence (P11712 whole entry, looked up): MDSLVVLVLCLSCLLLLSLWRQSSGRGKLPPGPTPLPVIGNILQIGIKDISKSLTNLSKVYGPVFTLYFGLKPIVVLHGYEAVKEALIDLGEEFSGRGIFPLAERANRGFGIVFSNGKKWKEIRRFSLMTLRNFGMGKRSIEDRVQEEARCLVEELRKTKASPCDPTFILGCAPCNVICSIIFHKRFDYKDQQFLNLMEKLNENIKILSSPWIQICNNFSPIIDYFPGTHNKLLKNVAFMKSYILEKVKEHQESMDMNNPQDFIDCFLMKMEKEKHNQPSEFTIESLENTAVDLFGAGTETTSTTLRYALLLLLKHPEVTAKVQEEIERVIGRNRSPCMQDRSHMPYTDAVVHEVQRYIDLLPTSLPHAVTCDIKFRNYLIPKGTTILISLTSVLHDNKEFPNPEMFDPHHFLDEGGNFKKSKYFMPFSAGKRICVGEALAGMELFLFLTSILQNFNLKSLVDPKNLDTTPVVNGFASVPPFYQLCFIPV
Description: National Center for Advancing Translational Sciences [NCATS] Assay Overview: Cytochrome P450 (CYP) enzymes are membrane-bound hemeproteins that play a key role in metabolism of drugs and xenobiotics. Assaying the effect of chemicals on CYP isozymes is useful to minimize the adverse drug reactions and toxicities in drug development process. Chemical compounds were tested for their effect on CYP enzyme activities by using P450-Glo (TM) screening systems (Promega Corporation, Madison, WI). These systems provide a luminescent method containing proluciferin substrates and are converted to luciferin products by CYP isozymes. The luciferin products formed are detected with a luciferin detection reagent, and the amount of light produced is proportional to CYP activity. P450-Glo (TM) CYP2C9 screening system (Catalog. No. V9790) was used to detect the compounds that interfere in CYP2C9 activity.
Assay Protocol Summary: Two ul of enzyme-substrate mix supplemented with 0.4% Bovine Serum Albumin was dispensed into medium binding white/solid 1536-well plates (Greiner Bio-One North America Inc., Monroe, NC) using a Flying Reagent Dispenser (FRD, Aurora Discovery, San Diego, CA). […] The assay plates were incubated at room temperature for 10 min. Then 2 ul of NADPH regeneration solution was added to each well of the assay plates using an FRD and incubated at 37C for 1 h. The reaction was stopped by adding 4 ul of detection reagent using an FRD and after 20 min incubation at room temperature, the luminescence signal was measured using a ViewLux plate reader (Perkin Elmer, Shelton, CT). Data were expressed as relative luminescence units.
On the % scale 0 is the no-effect control and ±100 the full control effect; potency means the concentration at half of the fitted maximal effect.

SMILES | Potency | activity change, negative = inhibition
CC1(C)[C@H](C=C(Cl)Cl)[C@@H]1C(=O)OCc1c(F)c(F)cc(F)c1F | 12 µM (active) | 
O=[As]O[As]=O (stereo unspecified) |  | -13.5% (inactive)
CCOC(=O)/C=C/[C@H](C[C@@H]1CCNC1=O)NC(=O)[C@@H](CC(=O)[C@@H](NC(=O)c1cc(C)on1)C(C)C)Cc1ccc(F)cc1 | 4.77 µM (active) | 
CN(C)[C@@H]1C(=O)C(C(N)=O)C(=O)[C@@]2(O)C(=O)C3C(=O)c4c(O)ccc(Cl)c4[C@@](C)(O)C3C[C@@H]12 (stereo partly specified) |  | -15.6% (inactive)
N#CC(O[C@@H]1O[C@H](CO[C@@H]2O[C@H](CO)[C@@H](O)[C@H](O)[C@H]2O)[C@@H](O)[C@H](O)[C@H]1O)c1ccccc1 (stereo partly specified) |  | 1.15% (inactive)
CCOC(=O)C=C(C)C=CC[C@@H](C)CCCC(C)C | 10.7 µM (active) | 
CCN(CC)N(O)N=O |  | 0.717% (inactive)
CCN1CCN(C(c2ccc(Cl)cc2)c2ccc(Cl)cc2)CC1 |  | 0.576% (inactive)
CCOc1ccc(NC(=O)Cn2cc(C(=O)c3ccccc3)c3ccccc32)cc1 | 16.9 µM (active) | 
CC(Cc1ccc2c(c1)OCO2)NCC(O)c1ccc(O)c(O)c1 (stereo unspecified) | 15.1 µM (active) | 
C[C@]12C[C@@H]3S[C@H]3C[C@@H]1CC[C@H]1[C@H]3CC[C@@H](O)[C@@]3(C)CC[C@@H]12 | 0.107 µM (active) | 
C[C@@H](C1CC[C@@]2(O)C3=CC(=O)[C@@H]4C[C@@H](O)[C@@H](O)C[C@]4(C)[C@H]3CC[C@]12C)[C@H](O)CCC(C)(C)O (stereo partly specified) |  | -15.5% (inactive)
CCN=C1Nc2ccc(Cl)cc2C(C)(c2ccccc2)O1 (stereo unspecified) | 9.52 µM (active) | 
C=CCC1(CC(C)C)C(=O)NC(=O)NC1=O |  | 0.0847% (inactive)
CC(C)(N)Cc1ccccc1 |  | -3.05% (inactive)
CNC(C)[C@@H](O)c1ccc(O)cc1 (stereo partly specified) |  | 4.75% (inactive)
CC1=NCCc2c1[nH]c1cc(O)ccc21 |  | 3.11% (inactive)
CC=CC1C(C(=O)OCc2c(F)c(F)c(COC)c(F)c2F)C1(C)C (stereo unspecified) | 10.7 µM (active) | 
CC(=O)Oc1ccc(Cl)c2cccnc12 |  | 6.45% (inactive)
NCCS[As](SCCN)c1ccc(Nc2nc(N)nc(N)n2)cc1 |  | -27.3% (inactive)
Cc1ccccc1[C@@H](C(=O)NC1CCCCC1)N(C(=O)Cn1ccnc1C)c1cccc(F)c1 |  | -27.7% (inactive)

Source: PubChem BioAssay (NCATS)
